The text below walks through data of PubChem BioAssay (EPA / NIEHS).

Records with an inconclusive call do not appear. The source made the active and inactive calls. Rule for the calls: active = hit-call score of the fitted dose curve at least 0.9, where 1 is the maximum; inconclusive = response in the unintended direction; inactive = score below 0.9.

In assay [1] the target is rat CYP3A2, Cyp3a2 (gene 266682) (UniProt P05183). Nature of the assay: NVS_ADME_rCYP3A2: NovaScreen (NVS) CYP450-related Enzyme Activity (ADME) Assay for rat CYP3A2 (AID 2283128). In short, it runs like this: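 Fluorescence readout of extracted rat CYP3A2 activity 0.5 h post-dose, acetonitrile as negative control. Single-point testing in duplicate at 10 uM, followed by concentration series to a 20 uM maximum for actives.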

Another assay has as its target Caspase-1 (Homo sapiens) (UniProt P29466). Description: NVS_ENZ_hCASP1: NovaScreen (NVS) Enzymatic Assay for human Caspase 1 (CASP1) (AID 2283132). A digest of the protocol: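 Compounds were first tested in duplicate at 25 uM, with follow-up concentration series up to 50 uM. The bacterially expressed enzyme was read by fluorescence at 1 h post-dosing. Signal loss versus DMSO baseline indicates reduced enzyme activity.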

The target of assay [2] is human Beta-secretase (BACE), BACE1 (gene 23621) (UniProt P56817). Description: NVS_ENZ_hBACE: NovaScreen (NVS) Enzymatic Assay for human Beta-secretase (BACE) (AID 2283140).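 Note: hits are inhibitors that reduce fluorescent substrate signal versus DMSO.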 A digest of the protocol:
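Enzyme from SF9 cells was incubated 1 hour with compound and fluorogenic substrate, activity read by fluorescence. Single-concentration duplicates at 25 uM preceded concentration-response follow-up; fitting relative to DMSO baseline.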

In assay [3] the target is human Ephrin type-B Receptor 1 (EphB1), EPHB1 (gene 2047) (UniProt P54762). Description: NVS_ENZ_hEphB1: NovaScreen (NVS) Enzymatic Assay for human Ephrin type-B Receptor 1 (EphB1) (AID 2283154). In short, it runs like this: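 Recombinant EphB1 activity read by fluorescence after mobility-shift separation of product from substrate, 1 h post-dosing. Compounds screened in duplicate at 25 uM; inhibition scored as signal loss relative to DMSO.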

For assay [4], the target named is human Elastase, ELANE (gene 1991) (UniProt P08246). Description: NVS_ENZ_hElastase: NovaScreen (NVS) Enzymatic Assay for human Elastase (AID 2283153). A digest of the protocol:
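Concentration-response to 50 uM max, run singly for chemicals passing a threshold (e.g., 30% inhibition) in a duplicate 25 uM single-point screen. Neutrophil-derived human elastase, absorbance read-out of enzyme activity at 1.5 h; DMSO baseline.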

The target in assay [5] is human Acetylcholinesterase (AChE), ACHE (gene 43) (UniProt P22303). Description: NVS_ENZ_hAChE: NovaScreen (NVS) Enzymatic Assay for human Acetylcholinesterase (AChE) (AID 2283129). In short, it runs like this: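 Actives from a duplicate single-point screen (25 uM) were followed up in concentration series. Enzyme activity read by absorbance (colorimetric) 0.33 hour after dosing, cell-free, normalized to DMSO, with loss of signal scored.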

Assay [6] addresses human Caspase 10 (CASP10), CASP10 (gene 843) (UniProt Q92851). Nature of the assay: NVS_ENZ_hCASP10: NovaScreen (NVS) Enzymatic Assay for human Caspase 10 (CASP10) (AID 2283133). A digest of the protocol:
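Fluorescence-intensity enzyme read-out of E. coli-expressed CASP10 activity, 1 h after compound. Single-point duplicates at 25 uM preceded concentration-response testing (top 50 uM) of hits; inhibition expressed as signal loss versus DMSO.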

For assay [7], the target named is human Caspase 5 (CASP5), CASP5 (gene 838) (UniProt P51878). Description: NVS_ENZ_hCASP5: NovaScreen (NVS) Enzymatic Assay for human Caspase 5 (CASP5) (AID 2283137). In short, it runs like this: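 Loss of fluorescent signal versus DMSO scored for E. coli-derived human CASP5 cleaving a fluorescent substrate, 2 h post-dosing; compounds first tested at 25 uM in duplicate, hits rerun in concentration series with 50 uM top concentration.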

The target in assay [8] is human AKT serine/threonine Kinase 1 (AKT1), AKT1 (gene 207) (UniProt P31749). Nature of the assay: NVS_ENZ_hAKT1: NovaScreen (NVS) Enzymatic Assay for human AKT serine/threonine Kinase 1 (AKT1) (AID 2283138). A digest of the protocol:
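Screening first at 25 uM (duplicate), with threshold-passing chemicals re-tested in concentration series to a 50 uM maximum. Kinase activity read by fluorescence with mobility-shift separation of substrate and product, 1 h after dosing, DMSO baseline.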

The target in assay [9] is human AKT serine/threonine Kinase 2 (AKT2), AKT2 (gene 208) (UniProt P31751). Description: NVS_ENZ_hAKT2: NovaScreen (NVS) Enzymatic Assay for human AKT serine/threonine Kinase 2 (AKT2) (AID 2283141). A digest of the protocol:
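Cell-free fluorescence/electrophoretic mobility shift readout of recombinant human AKT2 activity, 1 h after chemical dosing. Duplicate primary screen at 25 uM, then singleton concentration-response up to 50 uM; loss of signal versus DMSO baseline.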

Assay [10] deals with human Caspase 2 (CASP2), CASP2 (gene 835) (UniProt P42575). Nature of the assay: NVS_ENZ_hCASP2: NovaScreen (NVS) Enzymatic Assay for human Caspase 2 (CASP2) (AID 2283135). In short, it runs like this: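 Single-point duplicate testing at 25 uM preceded concentration series topping at 50 uM. Activity of the recombinant E. coli-derived protease was followed by fluorescent substrate cleavage 1 h post-dosing, relative to DMSO.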

Assay [11] deals with human Colony Stimulating Factor 1 Receptor (CSF1R), CSF1R (gene 1436) (UniProt P07333). Nature of the assay: NVS_ENZ_hCSF1R: NovaScreen (NVS) Enzymatic Assay for human Colony Stimulating Factor 1 Receptor (CSF1R) (AID 2283150). A digest of the protocol:
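Compounds screened in duplicate at 25 uM, then concentration-response (top 50 uM) for those passing threshold such as 30% inhibition; recombinant CSF1R activity measured 1 h post-dosing via fluorescent substrate/product mobility-shift separation, loss of signal versus DMSO.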

Assay [12] has as its target human Caspase 4 (CASP4), CASP4 (gene 837) (UniProt P49662). Nature of the assay: NVS_ENZ_hCASP4: NovaScreen (NVS) Enzymatic Assay for human Caspase 4 (CASP4) (AID 2283143). A digest of the protocol:
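Compounds were first tested in duplicate at 25 uM, and hits were titrated singly to a 50 uM maximum. Recombinant protease from E. coli was read by fluorescence 2 h post-dose, and activity loss was fitted against the DMSO baseline.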

rat CYP3A2, Cyp3a2 (gene 266682), sequence (P05183 whole entry, looked up): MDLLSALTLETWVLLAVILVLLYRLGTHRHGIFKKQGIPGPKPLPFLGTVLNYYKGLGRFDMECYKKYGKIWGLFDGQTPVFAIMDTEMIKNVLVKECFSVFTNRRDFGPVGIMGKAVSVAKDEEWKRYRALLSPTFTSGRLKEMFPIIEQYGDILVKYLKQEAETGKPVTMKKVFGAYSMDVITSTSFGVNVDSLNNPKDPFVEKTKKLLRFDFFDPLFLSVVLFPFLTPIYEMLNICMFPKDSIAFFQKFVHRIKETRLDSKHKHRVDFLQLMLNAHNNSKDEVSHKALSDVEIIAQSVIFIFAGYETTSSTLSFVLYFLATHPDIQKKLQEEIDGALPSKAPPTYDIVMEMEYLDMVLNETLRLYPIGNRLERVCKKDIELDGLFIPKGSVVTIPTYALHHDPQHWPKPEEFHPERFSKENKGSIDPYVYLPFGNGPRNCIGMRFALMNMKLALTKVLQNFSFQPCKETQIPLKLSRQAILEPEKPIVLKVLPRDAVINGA
Caspase-1 (Homo sapiens), sequence (P29466 whole entry, looked up): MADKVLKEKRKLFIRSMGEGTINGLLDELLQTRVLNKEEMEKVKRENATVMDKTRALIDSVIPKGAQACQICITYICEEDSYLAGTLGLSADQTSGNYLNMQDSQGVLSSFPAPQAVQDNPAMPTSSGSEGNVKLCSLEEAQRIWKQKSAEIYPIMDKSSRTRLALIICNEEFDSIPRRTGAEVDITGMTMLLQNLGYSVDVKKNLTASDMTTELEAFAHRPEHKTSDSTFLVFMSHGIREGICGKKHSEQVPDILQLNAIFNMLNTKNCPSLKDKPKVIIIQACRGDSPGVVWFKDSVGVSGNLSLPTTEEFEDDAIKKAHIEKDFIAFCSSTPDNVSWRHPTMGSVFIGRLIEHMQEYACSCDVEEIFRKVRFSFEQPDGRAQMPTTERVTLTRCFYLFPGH
human Acetylcholinesterase (AChE), ACHE (gene 43), sequence (P22303 whole entry, looked up): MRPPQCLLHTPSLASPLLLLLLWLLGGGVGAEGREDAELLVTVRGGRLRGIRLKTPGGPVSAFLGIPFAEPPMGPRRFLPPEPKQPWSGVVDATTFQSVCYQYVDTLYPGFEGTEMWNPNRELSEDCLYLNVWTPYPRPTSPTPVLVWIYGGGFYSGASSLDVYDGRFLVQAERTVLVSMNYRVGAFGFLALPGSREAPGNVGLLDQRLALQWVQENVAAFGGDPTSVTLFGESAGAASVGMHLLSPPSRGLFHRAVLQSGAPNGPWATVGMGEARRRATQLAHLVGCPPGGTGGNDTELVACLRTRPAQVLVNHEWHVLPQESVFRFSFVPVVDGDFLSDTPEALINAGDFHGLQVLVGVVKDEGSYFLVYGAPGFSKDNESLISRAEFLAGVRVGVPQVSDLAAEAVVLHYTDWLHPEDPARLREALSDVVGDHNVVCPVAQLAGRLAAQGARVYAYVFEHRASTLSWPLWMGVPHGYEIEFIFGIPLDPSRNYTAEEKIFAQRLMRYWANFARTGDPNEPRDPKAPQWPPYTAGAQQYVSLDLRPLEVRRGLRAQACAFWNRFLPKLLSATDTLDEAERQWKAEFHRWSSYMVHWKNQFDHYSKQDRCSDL
human Elastase, ELANE (gene 1991), sequence (P08246 whole entry, looked up): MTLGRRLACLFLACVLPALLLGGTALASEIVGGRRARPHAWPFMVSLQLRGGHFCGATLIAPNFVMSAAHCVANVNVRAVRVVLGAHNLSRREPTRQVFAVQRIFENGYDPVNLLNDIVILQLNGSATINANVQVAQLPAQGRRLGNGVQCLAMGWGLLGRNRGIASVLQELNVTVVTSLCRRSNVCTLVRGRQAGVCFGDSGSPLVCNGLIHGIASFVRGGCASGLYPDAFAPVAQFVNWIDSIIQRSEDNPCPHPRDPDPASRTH
human AKT serine/threonine Kinase 2 (AKT2), AKT2 (gene 208), sequence (P31751 whole entry, looked up): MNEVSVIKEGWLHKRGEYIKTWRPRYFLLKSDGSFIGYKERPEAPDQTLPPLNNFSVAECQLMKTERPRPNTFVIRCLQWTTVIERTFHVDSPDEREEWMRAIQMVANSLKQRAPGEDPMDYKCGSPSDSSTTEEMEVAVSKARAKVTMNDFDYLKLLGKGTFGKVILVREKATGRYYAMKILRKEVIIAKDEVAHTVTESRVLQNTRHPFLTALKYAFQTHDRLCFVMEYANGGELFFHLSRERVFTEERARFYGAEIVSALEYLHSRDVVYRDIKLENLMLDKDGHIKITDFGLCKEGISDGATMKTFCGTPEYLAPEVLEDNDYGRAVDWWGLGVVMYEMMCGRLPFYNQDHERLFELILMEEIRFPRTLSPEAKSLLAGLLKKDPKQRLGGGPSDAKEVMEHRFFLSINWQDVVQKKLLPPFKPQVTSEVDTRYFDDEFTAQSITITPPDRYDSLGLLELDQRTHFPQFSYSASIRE
human AKT serine/threonine Kinase 1 (AKT1), AKT1 (gene 207), sequence (P31749 whole entry, looked up): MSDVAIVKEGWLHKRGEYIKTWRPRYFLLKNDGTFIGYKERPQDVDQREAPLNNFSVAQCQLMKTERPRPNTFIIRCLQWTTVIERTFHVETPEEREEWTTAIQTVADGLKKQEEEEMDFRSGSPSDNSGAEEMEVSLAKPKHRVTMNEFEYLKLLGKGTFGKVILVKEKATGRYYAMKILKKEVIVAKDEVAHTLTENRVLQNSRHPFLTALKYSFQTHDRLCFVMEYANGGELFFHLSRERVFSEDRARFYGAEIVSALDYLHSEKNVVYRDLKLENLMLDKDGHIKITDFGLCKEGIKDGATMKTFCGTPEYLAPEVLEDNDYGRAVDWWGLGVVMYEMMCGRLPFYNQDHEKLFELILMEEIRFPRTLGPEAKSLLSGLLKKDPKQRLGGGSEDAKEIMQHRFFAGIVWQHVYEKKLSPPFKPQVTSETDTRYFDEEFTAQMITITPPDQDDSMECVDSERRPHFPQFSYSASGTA
human Ephrin type-B Receptor 1 (EphB1), EPHB1 (gene 2047), sequence (P54762 whole entry, looked up): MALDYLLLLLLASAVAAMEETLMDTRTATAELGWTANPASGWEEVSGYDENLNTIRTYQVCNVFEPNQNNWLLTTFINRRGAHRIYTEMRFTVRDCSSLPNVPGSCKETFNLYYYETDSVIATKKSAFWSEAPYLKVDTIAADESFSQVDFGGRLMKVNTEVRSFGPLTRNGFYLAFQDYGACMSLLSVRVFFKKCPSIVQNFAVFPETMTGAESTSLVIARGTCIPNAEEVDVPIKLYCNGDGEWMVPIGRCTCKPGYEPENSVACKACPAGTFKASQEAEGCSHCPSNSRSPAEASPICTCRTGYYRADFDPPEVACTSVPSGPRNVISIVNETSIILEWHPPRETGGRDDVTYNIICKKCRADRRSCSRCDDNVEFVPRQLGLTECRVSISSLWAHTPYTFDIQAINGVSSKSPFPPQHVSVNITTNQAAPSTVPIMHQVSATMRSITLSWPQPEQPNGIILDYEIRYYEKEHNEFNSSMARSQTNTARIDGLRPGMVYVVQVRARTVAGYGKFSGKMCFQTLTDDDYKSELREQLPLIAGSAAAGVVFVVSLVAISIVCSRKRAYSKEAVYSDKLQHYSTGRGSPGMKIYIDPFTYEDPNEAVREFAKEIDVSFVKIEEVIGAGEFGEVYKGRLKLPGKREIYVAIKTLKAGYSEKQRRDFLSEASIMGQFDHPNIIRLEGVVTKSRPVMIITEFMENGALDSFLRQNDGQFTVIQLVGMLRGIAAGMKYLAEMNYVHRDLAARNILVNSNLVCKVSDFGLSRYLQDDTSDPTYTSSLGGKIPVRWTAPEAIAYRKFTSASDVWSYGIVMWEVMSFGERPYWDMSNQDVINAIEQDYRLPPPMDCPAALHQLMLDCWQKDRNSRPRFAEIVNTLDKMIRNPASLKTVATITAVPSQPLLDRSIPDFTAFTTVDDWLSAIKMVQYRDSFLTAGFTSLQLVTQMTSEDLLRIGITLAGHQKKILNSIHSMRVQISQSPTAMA
human Caspase 5 (CASP5), CASP5 (gene 838), sequence (P51878 whole entry, looked up): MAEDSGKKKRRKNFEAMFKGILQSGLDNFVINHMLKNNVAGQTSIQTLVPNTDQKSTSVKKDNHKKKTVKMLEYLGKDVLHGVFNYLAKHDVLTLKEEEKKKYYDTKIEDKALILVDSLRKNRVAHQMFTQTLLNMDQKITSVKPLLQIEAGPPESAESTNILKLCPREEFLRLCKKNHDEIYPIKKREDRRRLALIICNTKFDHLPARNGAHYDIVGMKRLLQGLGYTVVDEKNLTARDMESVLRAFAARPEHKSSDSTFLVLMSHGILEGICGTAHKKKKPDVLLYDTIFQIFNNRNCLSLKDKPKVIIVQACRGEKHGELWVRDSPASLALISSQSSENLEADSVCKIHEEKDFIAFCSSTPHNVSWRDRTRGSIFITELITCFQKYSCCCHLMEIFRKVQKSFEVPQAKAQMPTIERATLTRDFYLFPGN
human Beta-secretase (BACE), BACE1 (gene 23621), sequence (P56817 whole entry, looked up): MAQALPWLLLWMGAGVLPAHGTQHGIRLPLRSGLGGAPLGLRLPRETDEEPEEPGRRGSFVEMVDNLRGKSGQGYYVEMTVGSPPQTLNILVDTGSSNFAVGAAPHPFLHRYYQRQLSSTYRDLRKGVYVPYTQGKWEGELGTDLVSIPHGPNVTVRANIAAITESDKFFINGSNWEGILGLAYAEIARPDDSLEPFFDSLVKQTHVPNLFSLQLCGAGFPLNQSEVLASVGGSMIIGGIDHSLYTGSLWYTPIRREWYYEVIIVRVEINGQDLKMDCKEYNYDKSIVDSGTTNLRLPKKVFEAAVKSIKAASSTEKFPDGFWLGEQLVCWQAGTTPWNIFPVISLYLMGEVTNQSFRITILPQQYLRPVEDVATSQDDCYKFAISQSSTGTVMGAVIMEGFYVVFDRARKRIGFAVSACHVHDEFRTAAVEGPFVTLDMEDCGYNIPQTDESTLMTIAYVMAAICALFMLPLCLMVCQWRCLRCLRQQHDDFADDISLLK

A word on the AC50: it is the concentration giving half of the maximal activity seen. Regarding `COC(=O)c1c(C(F)F)nc(C(F)(F)F)c(C2=NCCS2)c1CC(C)C`, the AC50 in assay [1] was 5.42 µM (active); in [2] it was 8.78 µM (active). Further, the molecule was classed as inactive with Caspase-1 (Homo sapiens). For `CCCCC(C#N)(Cn1cncn1)c1ccc(Cl)cc1` (configuration not stated), the AC50 in [1] is 2.96 µM (active). For `C=CCOC(=O)C(C)(C)OC(=O)c1cc(-n2c(=O)cc(C(F)(F)F)n(C)c2=O)ccc1Cl`, in [1], the AC50 is 0.407 µM (active). For the same molecule, in assay [3], the outcome was inactive.

As for `CC1(C)CCC(=Cc2ccc(Cl)cc2)C1(O)Cn1cncn1` (configuration not stated), the AC50 in [1] is 0.225 µM (active).

On to `CCOc1cc(C(C)(C)C)ccc1C1COC(c2c(F)cccc2F)=N1` (configuration not stated), for which the AC50 is 2.18 µM (active) in [1] and 40.9 µM (active) in [4].

Consider `N#Cc1c[nH]cc1-c1cccc2c1OC(F)(F)O2`, for which the call in assay [5] was inactive.

Turning to `Cc1ccc(N=CN(C)C=Nc2ccc(C)cc2C)c(C)c1`, the AC50 in assay [1] was 1.23 µM (active). Further, in [3], the molecule was classed as inactive. Turning to `COc1ccc(-c2ccccc2)cc1NNC(=O)OC(C)C`, the AC50 in assay [1] was 0.832 µM (active). As for `CC1(C)CON(Cc2ccccc2Cl)C1=O`, the molecule was called inactive in assay [5]. `N#CN=C1SCCN1Cc1ccc(Cl)nc1`: in assay [5], the AC50 is 19.6 µM (active). With `Nc1c(Cl)c(Cl)nc(C(=O)O)c1Cl`, the AC50 in assay [6] was 10.5 µM (active). Further, the molecule was classed as inactive in [7], in [8] and in [9].

For the molecule `CCOP(=S)(OCC)Oc1nc(Cl)n(C(C)C)n1`, in assay [1], the AC50 is 1.14 µM (active). In assay [4], the outcome was inactive.

Consider `CNC(=O)Oc1cccc2ccccc12`, for which, in assay [5], the AC50 is 25 µM (active).

Consider `CCC(C)n1c(=O)[nH]c(C)c(Br)c1=O` (configuration not stated), for which the result in assay [5] was inactive. As for `COP(=S)(OC)SCn1nnc2ccccc2c1=O`, the AC50 in [1] was 0.393 µM (active). The result in assay [5] was inactive.

On to `CO/N=C(/C1=NOCCO1)c1ccccc1Oc1ncnc(Oc2ccccc2Cl)c1F`, for which, in assay [1], the AC50 is 1.18 µM (active).

As for `COc1cc(OC)nc(NC(=O)NS(=O)(=O)c2ncccc2OCC(F)(F)F)n1`, the outcome in the assay with Caspase-1 (Homo sapiens) was inactive. On to `CCNC(=O)NC(=O)C(C#N)=NOC`, for which the molecule was called inactive in [5] and in assay [10]. `COC(=O)NC(=S)Nc1ccccc1NC(=S)NC(=O)OC`: the AC50 in [1] was 7.25 µM (active).

`COP(=S)(OC)Oc1ccc([N+](=O)[O-])c(C)c1`: the AC50 in [1] was 4.29 µM (active). In the case of `CCN(CC)C(=O)C(C)Oc1cccc2ccccc12` (configuration not stated), the AC50 in assay [1] was 5.34 µM (active). The outcome (with Caspase-1 (Homo sapiens); in assay [11]) was inactive. In the case of `O=c1n(Cl)c(=O)n(Cl)c(=O)n1Cl`, the result (in the assay with Caspase-1 (Homo sapiens); in assay [7]; in [8]; in [9]; in assay [4]) was inactive. For the molecule `CCCCC(O)(Cn1cncn1)c1ccc(Cl)cc1Cl` (configuration not stated), the values for the AC50 in assay [1] and in [12] were 1.6 µM (active) and 9.08 µM (active), respectively. Turning to `CCNP(=S)(OC)O/C(C)=C/C(=O)OC(C)C` (configuration not stated), the AC50 in [1] is 0.528 µM (active). The call with Caspase-1 (Homo sapiens) was inactive. As for `CC(C)=CC1C(C(=O)OCc2coc(Cc3ccccc3)c2)C1(C)C` (configuration not stated), the AC50 in [1] is 7.04 µM (active); in assay [2], 40.5 µM (active); in assay [4], 33.6 µM (active). The result in the assay with Caspase-1 (Homo sapiens) was inactive.
